Only some compounds are listed: those with a hit (about 3.8% of all), similar ones and a draw of the others.
pPAFAH inh – pPAFAH enzyme inhibitors, primary screen, biochemical, fluorescence polarization, human. inhibition, % at 3.39 µM. recombinant pPAFAH, FP-rhodamine probe fluorescence polarization. AID 463082, 2010. Platelet-activating factor acetylhydrolase (Homo sapiens), Q13093. actives 1.5% (n = 330,000);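 active = inhibition above the mean inhibition across the screen plus 3 SD, cut at about 25% in these data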;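 also: inhibitors block binding of the rhodamine activity-based probe so polarization drops; 0% = enzyme with DMSO and 100% = wells lacking pPAFAH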
PAFAH1B2 FP inh – PAFAH1B2 enzyme inhibitors, primary screen, biochemical, fluorescence polarization, human. Platelet-activating factor acetylhydrolase IB subunit alpha2 (Homo sapiens), P68402. recombinant PAFAH1B2, FP-rhodamine activity probe. inhibition, % at 3.39 µM. actives 1.2% (n = 340,000). AID 492953, 2010;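 active = inhibition above the mean of all tested compounds plus 3 SD, cut at about 24% in these data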;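 also: 0% = enzyme with DMSO and 100% = wells lacking PAFAH1B2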
Target sequence (P68402 whole entry, looked up): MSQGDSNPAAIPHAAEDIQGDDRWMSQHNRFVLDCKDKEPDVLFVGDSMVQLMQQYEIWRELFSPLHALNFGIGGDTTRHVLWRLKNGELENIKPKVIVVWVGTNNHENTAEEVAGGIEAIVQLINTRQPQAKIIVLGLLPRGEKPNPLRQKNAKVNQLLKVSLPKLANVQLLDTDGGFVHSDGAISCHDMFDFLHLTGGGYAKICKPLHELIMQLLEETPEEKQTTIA
PfM18AAP inh – PfM18AAP inhibitors, malaria aminopeptidase, primary screen, biochemical, QFRET, recombinant enzyme | H-Glu-NHMec fluorogenic cleavage | actives 1.2% (n = 290,000) | inhibition, % at 7.35 µM | AID 1822, 2009;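 active = inhibition above the campaign mean inhibition over all tested compounds plus 3 SD, cut at about 28% in these data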;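 also: 0% = plate median of test compound wells and 100% = 2 mM ZnCl2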
PAFAH1B3 FP inh – PAFAH1B3 enzyme inhibitors, primary screen, biochemical, fluorescence polarization, human | Platelet-activating factor acetylhydrolase IB subunit alpha1 (Homo sapiens), Q15102 | recombinant PAFAH1B3, FP-rhodamine probe | inhibition, % at 3.39 µM | actives 0.28% (n = 340,000) | AID 492972, 2010;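 active = inhibition above the screen-wide average of all tested compounds plus 3 SD, cut at about 25% in these data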;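 also: 0% = enzyme with DMSO only and 100% = wells lacking PAFAH1B3 protein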
Target sequence (Q15102 whole entry, looked up): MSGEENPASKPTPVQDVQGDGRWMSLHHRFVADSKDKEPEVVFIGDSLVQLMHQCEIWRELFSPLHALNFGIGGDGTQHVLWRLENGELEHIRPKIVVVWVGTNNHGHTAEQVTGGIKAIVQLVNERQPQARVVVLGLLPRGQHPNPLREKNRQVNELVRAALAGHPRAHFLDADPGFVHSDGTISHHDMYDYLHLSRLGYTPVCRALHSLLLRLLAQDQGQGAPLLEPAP
PAFAH2 FP inh – PAFAH2 enzyme inhibitors, primary screen, biochemical, fluorescence polarization, human. Platelet-activating factor acetylhydrolase 2, cytoplasmic (Homo sapiens), Q99487. recombinant PAFAH2, FP-rhodamine activity probe. inhibition, % at 3.39 µM. actives 0.99% (n = 340,000). AID 492956, 2010;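 active = inhibition above the mean over all tested compounds plus 3 SD, cut at about 30% in these data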;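 also: inhibitors block probe labeling of enzyme so polarization drops; 0% = enzyme with DMSO and 100% = wells lacking PAFAH2 protein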
Pemphigus Ab inh – inhibitors of pemphigus antibody binding to DSG3, primary screen, biochemical, bead-based, flow cytometry, scFv-GFP. DSG3-coupled beads, scFv-anti-DSG3-GFP binding; hits give low values. binding (percent of control), % at 10 µM. actives 0.48% (n = 310,000). AID 588358, 2011;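 active = binding more than 3 SD below its plate's average and above zero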;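 also: hits lower antibody fragment binding to DSG3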
PAFAH2 FP conf – PAFAH2 enzyme inhibitors, confirmation, biochemical, fluorescence polarization, human | actives 65% (n = 2,300) | recombinant PAFAH2, FP-rhodamine activity probe | shares compounds with PAFAH2 FP inh | inhibition, % at 3.39 µM | AID 493030, 2011;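 active = mean inhibition over three repeats above a set limit taken from the earlier primary screen, cut at about 30% in these data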;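 also: inhibitor blocks binding of rhodamine activity probe so polarization falls; 0% = enzyme with DMSO and 100% = wells lacking PAFAH2 protein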
* = called active by the depositor; nt = no result given.

SMILES | pPAFAH inh | PAFAH1B2 FP inh | PfM18AAP inh | PAFAH1B3 FP inh | PAFAH2 FP inh | Pemphigus Ab inh | PAFAH2 FP conf
COc1ccc(/C=C/C(=O)OCC(=O)N2CCCC2)c(OC)c1 | 5 | 1 | nt | -2 | 16 | 99 | nt
CC(NC(=O)COC(=O)c1c[nH]c2ccccc12)c1ccccc1 (configuration not stated) | 8 | 3 | nt | -6 | 55* | 93 | 52*
CN1C=CC(C(C(N)=O)c2ccccc2)c2ccccc21 (configuration not stated) | nt | nt | nt | nt | nt | 101 | nt
Cc1cc(C)cc(N(CC(=O)Nc2ccc(C)cc2Cl)S(=O)(=O)c2c(C)[nH]c(=O)[nH]c2=O)c1 | 4 | 3 | 2 | -7 | 2 | 101 | nt
Cc1c(C(c2cccc(Br)c2)c2c(C)n(C)n(-c3ccccc3)c2=O)c(=O)n(-c2ccccc2)n1C | 1 | 2 | 0 | 4 | 39* | 107 | 20
Cc1cccc2cc(COC(=O)C3CCCO3)c(=O)[nH]c12 (configuration not stated) | -1 | 1 | 5 | 15 | 16 | 99 | nt
CC(CCc1ccccc1)NC(=O)COC(=O)CC1CC2CCC1C2 (configuration not stated) | 19 | 15 | -5 | 5 | 30* | 100 | 20
CCCC1=Nc2cc(C(=O)NCCCN3CCOCC3)ccc2Sc2ccccc21 | 18 | 4 | 5 | 5 | -2 | 95 | nt
Fc1ccc(CSc2nnc(-c3cnccn3)n2Cc2ccco2)cc1 | 5 | 6 | -16 | 3 | -5 | 101 | nt
Cc1ccccc1CN1CCC(N2CCC(C(=O)NCC3CCCO3)CC2)CC1 (configuration not stated) | 8 | -2 | 4 | 8 | 5 | 122 | nt
Brc1cc2c(cc1-c1nc3ccccc3s1)OCO2 | 2 | 3 | -10 | 6 | 0 | 94 | nt
C[N+]1(C2CCC3CCCC2C3O)CCCCC1 (configuration not stated) | 2 | -1 | -4 | 4 | -1 | 88 | nt
CC(C)=CC(=O)OCC(=O)Nc1ccc(Cl)cn1 | 3 | 5 | 6 | 5 | 52* | 102 | 43*
COc1cc(NC(=O)CSc2nc3ccccc3cc2C)c(C(=O)O)cc1OC | 12 | 12 | 11 | 5 | 4 | 81 | nt
O=C(COC(=O)/C=C/c1cccs1)NC1CC1 | -10 | 1 | -1 | 4 | 41* | 106 | 39*
CSc1ccc(/C=C/C(=O)OCC(=O)NC2CC2)cc1 | 3 | 0 | nt | 1 | 57* | nt | 48*
CCOc1ccc(C(=O)N2CCCN(C(=O)c3ccc(OCC)cc3)CC2)cc1 | 0 | -4 | -1 | 8 | 3 | 97 | nt
O=S(=O)(NCc1nnnn1-c1ccc(F)cc1)c1ccc(F)cc1 | nt | nt | nt | nt | nt | 98 | nt
C=CCn1c(SCC#N)nc2ccccc2c1=O | -1 | 2 | -5 | 8 | -10 | 106 | nt
CC(=O)Nc1ccc(C(=O)OCC(=O)NC(=O)NC2CCCCC2)cc1 | -2 | -2 | 7 | 5 | 53* | 108 | 39*
O=C1c2ccccc2[C@@H]2C[C@@H](O)[C@H](Nc3cccc(C(F)(F)F)c3)CCN12 | 23 | 5 | nt | 11 | 40* | 96 | 30*
CSc1ccccc1NC(=O)COC(=O)c1ccc(O)cc1 | 16 | 2 | 6 | 9 | 54* | 108 | 38*
CC(C)CC(NC(=O)C(NC(=O)C1CCC(=O)N1C(=O)OCc1ccccc1)C(C)C)C(=O)N1CCCC1C(N)=O (configuration not stated) | -4 | 2 | -3 | 1 | 40* | 88 | 41*
CCOC(=O)C1=C(COC(=O)CCCOc2ccccc2)NC(=O)NC1C (configuration not stated) | nt | 3 | nt | 9 | 5 | 98 | nt
O=S1(=O)CCOCCCN1Cc1ccc(Cl)cc1 | 4 | 3 | -1 | 10 | -4 | 103 | nt
SMILES | pPAFAH inh | PAFAH1B2 FP inh | PfM18AAP inh | PAFAH1B3 FP inh | PAFAH2 FP inh | Pemphigus Ab inh | PAFAH2 FP conf
CC1=C(C#N)C(=O)NC(=O)/C1=C\c1ccc(-c2cc(C)c(C)cc2[N+](=O)[O-])o1 | nt | 24 | 27 | 17 | 32* | 96 | 14
CCN(CC)C(=O)C1=C(C)N(CCC2=CCCCC2)C(=O)C(CC(=O)NCc2ccco2)C1 (configuration not stated) | nt | nt | nt | nt | nt | 107 | nt
CCCCCC(=O)N1C[C@@H](n2cc(COC(=O)c3ccccc3)nn2)[C@H](O)C[C@@H]1c1ccc(C)cc1 | nt | nt | nt | nt | nt | 104 | nt
Cc1cc(C)c(NC(=O)COC(=O)/C=C/c2cccs2)c(C)c1 | 3 | 3 | -7 | -12 | 35* | 109 | 31*
CCOc1ccc(NC(=O)COC(=O)C2CC2C)cc1 (configuration not stated) | 12 | 3 | nt | 5 | 60* | 95 | 47*
CC(=O)Oc1ccc(-c2csc(Nc3ccc(S(N)(=O)=O)cc3)n2)cc1 | 10 | 1 | 19 | 9 | -2 | 98 | nt
O=C(COC(=O)c1ccc(F)cc1F)NCCC1=CCCCC1 | 17 | 3 | nt | 8 | 47* | 95 | 31*
CC1CCC(NC(=O)CC(NC(N)=O)c2ccccc2Cl)CC1 (configuration not stated) | -2 | 9 | 5 | -4 | 3 | 103 | nt
CCOC(=O)C1CCN(c2nc(C)cc(C)c2C#N)CC1 | 3 | 2 | -3 | 10 | -2 | 101 | nt
O=C(Cc1ccc(S(=O)(=O)N2CCOCC2)s1)Nc1ccc2c(c1)CCC2 | 22 | 3 | -6 | 3 | -2 | 102 | nt
CNC(=O)CCN(Cc1ccco1)S(=O)(=O)c1ccc(OC)c(OC)c1 | 1 | 6 | 2 | -2 | -1 | 118 | nt
C[C@H](CO)N1C[C@H](C)[C@H](CN(C)C(=O)c2ccccc2F)Oc2ncc(Br)cc2C1=O | nt | nt | nt | nt | nt | 100 | nt
Cc1ccc(-c2c3c(nc4sc(C(N)=O)c(N)c24)CCCC3)o1 | 20 | -3 | 5 | 5 | 4 | 101 | nt
Cc1ccc(C(=O)OCC(=O)NC2CC2)s1 | 8 | 4 | nt | 10 | 70* | 91 | 55*
Nc1ccc(C(=O)OCC(=O)Nc2cccc(S(=O)(=O)NC3=NCCCCC3)c2)cc1[N+](=O)[O-] | 6 | 3 | nt | 4 | 54* | 94 | 60*
O=C(COc1ccccc1[N+](=O)[O-])OCCCOC(=O)COc1ccccc1[N+](=O)[O-] | 2 | -2 | -1 | 1 | -3 | 109 | nt
Cc1ccc(NC(=O)COC(=O)c2sccc2C)cc1S(=O)(=O)N1CCOCC1 | 1 | -3 | 1 | 4 | 81* | 90 | 72*
